Relative viability data for 25 compounds are collected here from the supplement of paper PMC6279402.

Where a name gives a salt, the structure may show the parent alone. ± gives the standard deviation of the averaged measurements.

For the assay, the system named is A549. Put plainly: relative viability (normalised to negative control = 1, bortezomib = 0) (fraction); higher = less cytotoxic. The settings on record: inflammatory serum-free RHB-A with cytokines + LPS, 5 d + 24 h CellTiter-Blue. A general note: The colour change of resazurin is a common sign of viable cells or microbes.
Where [1] appears, read: compound 30 nM, GSK126 pretreatment: 5 uM GSK126.
The mark [2] stands for this setting: compound 30 nM, GSK126 pretreatment: none (vehicle).
Setting [3] is: compound 300 nM, GSK126 pretreatment: 5 uM GSK126.
The mark [4] stands for this setting: compound 300 nM, GSK126 pretreatment: none (vehicle).

As for `CC[C@H](Nc1ncnc2nc[nH]c12)c1nc2cccc(F)c2c(=O)n1-c1ccccc1`, the relative viability is, setting by setting: under setting [1], 0.899 ± 0.11; under setting [2], 0.876 ± 0.1; under setting [3], 0.878 ± 0.08; under setting [4], 0.852 ± 0.035.
Taken in the same sequence, the figures for `CCCS(=O)(=O)Nc1ccc(F)c(C(=O)c2c[nH]c3ncc(-c4ccc(Cl)cc4)cc23)c1F` [vemurafenib] were 0.86 ± 0.082, 0.848 ± 0.071, 1 ± 0.051 and 1.02 ± 0.061.
Regarding `Nc1ncn([C@H]2C[C@H](O)[C@@H](CO)O2)c(=O)n1` [5-Aza-2'-deoxycytidine; Decitabine], the relative viability under setting [1] was found to be 0.841 ± 0.15, the relative viability under setting [2] is 0.715 ± 0.17, the relative viability under setting [3] was 0.86 ± 0.18 and the relative viability under setting [4] is 0.836 ± 0.13.
For the compound `COc1cccc(-c2cc(=O)c3ccccc3o2)c1N`, the relative viability amounted to 0.734 ± 0.07 under setting [1], 0.794 ± 0.057 under setting [2], 0.726 ± 0.19 under setting [3] and 0.825 ± 0.078 under setting [4].
Turning to `CNC(=O)c1cc(Oc2ccc(NC(=O)Nc3ccc(Cl)c(C(F)(F)F)c3)cc2)ccn1` [Sorafenib tosylate; Sorafenib; Sorafenib Tosylate], the relative viability amounted to 1.12 ± 0.089 under setting [1], 1.04 ± 0.039 under setting [2], 1.12 ± 0.18 under setting [3] and 1.1 ± 0.1 under setting [4].
Take `CC(C)n1nc(-c2cc3cc(O)ccc3[nH]2)c2c(N)ncnc21`: the relative viability reads like this: under setting [1], 0.686 ± 0.035; under setting [2], 0.751 ± 0.032; under setting [3], 0.37 ± 0.014; under setting [4], 0.431 ± 0.043.
As to `CO[C@H](C(=O)[C@@H](O)[C@@H](C)O)[C@@H]1Cc2cc3cc(O[C@H]4C[C@@H](O[C@H]5C[C@@H](O)[C@H](O)[C@@H](C)O5)[C@H](O)[C@@H](C)O4)c(C)c(O)c3c(O)c2C(=O)[C@H]1O[C@H]1C[C@@H](O[C@H]2C[C@@H](O[C@H]3C[C@](C)(O)[C@H](O)[C@@H](C)O3)[C@@H](O)[C@@H](C)O2)[C@H](O)[C@@H](C)O1` [Plicamycin], the relative viability came out at 0.1 ± 0.012 under setting [1], 0.183 ± 0.058 under setting [2], 0.00825 ± 0.00088 under setting [3] and 0.0263 ± 0.0054 under setting [4].
As for `OCCn1cc(-c2ccc3c(c2)CC/C3=N\O)c(-c2ccncc2)n1`, the relative viability under setting [1] was 0.948 ± 0.11, the relative viability under setting [2] was found to be 0.989 ± 0.093, the relative viability under setting [3] was 1.03 ± 0.21 and the relative viability under setting [4] was 1.14 ± 0.16.
Consider `Clc1ccc(Nc2nnc(Cc3ccncc3)c3ccccc23)cc1` [Vatalanib], for which the relative viability came to 0.822 ± 0.036 under setting [1], 0.791 ± 0.044 under setting [2], 0.84 ± 0.074 under setting [3] and 0.874 ± 0.05 under setting [4].
Taken in the same sequence, the figures for `Cc1ncc(-c2ccnc(Nc3ccc(S(C)(=O)=O)cc3)n2)n1C(C)C` were 0.867 ± 0.072, 0.854 ± 0.011, 0.675 ± 0.062 and 0.69 ± 0.03.
For `N#CC1(c2ccc(NC(=O)c3cccnc3NCc3ccncc3)cc2)CCCC1` [Apatinib (YN968D1)], the relative viability under setting [1] stood at 0.83 ± 0.072, the relative viability under setting [2] worked out at 0.853 ± 0.054, the relative viability under setting [3] amounted to 0.936 ± 0.085 and the relative viability under setting [4] stood at 0.9943 ± 0.005.
`Cn1cnc2c(F)c(Nc3ccc(Br)cc3Cl)c(C(=O)NOCCO)cc21` [AZD6244(Selumetinib)]: the relative viability is, setting by setting: under setting [1], 0.401 ± 0.0087; under setting [2], 0.592 ± 0.045; under setting [3], 0.203 ± 0.028; under setting [4], 0.34 ± 0.022.
Regarding `C/C(=C\c1csc(C)n1)[C@@H]1C[C@@H]2O[C@]2(C)CCC[C@H](C)[C@H](O)[C@@H](C)C(=O)C(C)(C)[C@@H](O)CC(=O)N1` [Ixabepilone], the relative viability stood at 0.464 ± 0.084 under setting [1], 0.269 ± 0.068 under setting [2], 0.386 ± 0.016 under setting [3] and 0.288 ± 0.043 under setting [4].
As for `Cc1nc(N)sc1-c1ccnc(Nc2ccc(N3CCOCC3)cc2)n1`, the relative viability is, setting by setting: under setting [1], 0.898 ± 0.061; under setting [2], 0.913 ± 0.011; under setting [3], 0.797 ± 0.1; under setting [4], 0.72 ± 0.083.
Turning to `NC(N)=NC(N)=NCCc1ccccc1` [Phenformin hydrochloride], the relative viability runs as follows: under setting [1], 0.897 ± 0.13; under setting [2], 0.864 ± 0.068; under setting [3], 0.955 ± 0.058; under setting [4], 0.966 ± 0.13.
Taken in the same sequence, the figures for `Cc1ccc([N+](=O)[O-])cc1S(=O)(=O)N(C)/N=C/c1cnc2ccc(Br)cn12` [PIK-75 Hydrochloride] were 0.0451 ± 0.0082, 0.101 ± 0.062, -0.00172 ± 0.0047 and -0.00104 ± 0.0047.
With `Nc1nc(Nc2ccc(S(N)(=O)=O)cc2)nn1C(=O)c1c(F)cccc1F`, the relative viability stood at 0.96 ± 0.1 under setting [1], 0.927 ± 0.15 under setting [2], 1.12 ± 0.067 under setting [3] and 1.07 ± 0.099 under setting [4].
Taken in the same sequence, the figures for `N#Cc1ccc(C(c2ccc(C#N)cc2)n2cncn2)cc1` [Letrozole] were 0.756 ± 0.011, 0.7993 ± 0.0055, 0.832 ± 0.063 and 0.932 ± 0.037.
Taken in the same sequence, the figures for `O=C(O)c1ccc2c(c1)nc(Nc1cccc(Cl)c1)c1ccncc12` were 0.707 ± 0.14, 0.761 ± 0.04, 0.728 ± 0.11 and 0.839 ± 0.12.
In the case of `CN(C)C1CCN(C(=O)c2ccc(NC(=O)Nc3ccc(-c4nc(N5CCOCC5)nc(N5CCOCC5)n4)cc3)cc2)CC1`, the relative viability under setting [1] came to 0.329 ± 0.01, the relative viability under setting [2] is 0.428 ± 0.011, the relative viability under setting [3] is 0.0588 ± 0.0043 and the relative viability under setting [4] came to 0.088 ± 0.0042.
In the case of `Cc1cnc(Nc2ccc(N3CCN(C)CC3)cc2)nc1Nc1cccc(S(=O)(=O)NC(C)(C)C)c1`, the relative viability by setting is: under setting [1], 1.22 ± 0.15; under setting [2], 1.2 ± 0.08; under setting [3], 1.2 ± 0.023; under setting [4], 1.27 ± 0.053.
Taken in the same sequence, the figures for `O=c1ncn2nc(Sc3ccc(F)cc3F)ccc2c1-c1c(Cl)cccc1Cl` were 0.831 ± 0.12, 0.867 ± 0.11, 1.12 ± 0.12 and 1.03 ± 0.16.
In the case of `O=P(O)(O)C(O)(Cn1ccnc1)P(=O)(O)O` [Zoledronic acid; Zolendronic acid], the relative viability under setting [1] is 0.936 ± 0.023, the relative viability under setting [2] was 0.924 ± 0.15, the relative viability under setting [3] was 1.09 ± 0.12 and the relative viability under setting [4] came out at 1.08 ± 0.051.
In the case of `CN(C)C/C=C/C(=O)Nc1cc2c(Nc3ccc(F)c(Cl)c3)ncnc2cc1O[C@H]1CCOC1` [BIBW2992; BIBW2992(Tovok)], the relative viability by setting is: under setting [1], 0.389 ± 0.018; under setting [2], 0.374 ± 0.028; under setting [3], 0.281 ± 0.036; under setting [4], 0.328 ± 0.052.
Regarding `COc1cc2c(Oc3ccc(NC(=O)C4(C(=O)Nc5ccc(F)cc5)CC4)cc3F)ccnc2cc1OCCCN1CCOCC1`, the relative viability is, setting by setting: under setting [1], 0.797 ± 0.081; under setting [2], 0.789 ± 0.037; under setting [3], 0.57 ± 0.1; under setting [4], 0.573 ± 0.074.
